From paper PMC5700166 come the findings set out here.

In this assay the target is T1, GST-Aq-NF-kB (Amphimedon queenslandica, UniProt A9Y5G7 2-389).
T1 sequence: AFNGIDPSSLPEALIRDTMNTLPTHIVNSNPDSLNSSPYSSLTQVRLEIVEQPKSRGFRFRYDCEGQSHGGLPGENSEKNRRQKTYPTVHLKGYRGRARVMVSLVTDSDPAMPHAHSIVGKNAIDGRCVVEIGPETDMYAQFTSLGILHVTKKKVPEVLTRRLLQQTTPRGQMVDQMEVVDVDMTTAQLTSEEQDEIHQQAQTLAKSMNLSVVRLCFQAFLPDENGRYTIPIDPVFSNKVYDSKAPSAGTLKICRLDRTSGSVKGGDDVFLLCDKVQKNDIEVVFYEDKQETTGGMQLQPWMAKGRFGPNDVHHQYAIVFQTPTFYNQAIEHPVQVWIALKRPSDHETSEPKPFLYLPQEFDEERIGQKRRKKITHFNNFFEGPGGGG
In words: protein-binding microarray (PBM); PBM: ~300 nM protein, 6 mM HEPES pH 7.8, 80 mM KCl, 0.5 mM EDTA, 0.5 mM EGTA, 6% glycerol, 35 ng/ul poly-dIdC, 1% milk, 1 h, room temperature; Ap Aiptasia and Nv Nematostella (sea anemones) / Co Capsaspora / Aq Amphimedon (sponge) / Dm Drosophila / Hu human; RHD is the Rel homology domain; high values mean tight binding. Particulars: dsDNA, one strand shown.
“CCGATTAACATCAAAATTTTCCCTGATGTTAATCGGGTCTTGATTCGCTTGACGCTGCTG”: the binding signal amounted to 7.04 z-score. The value for “CCGATTAACATCAAGTTTTCCCCTGATGTTAATCGGGTCTTGATTCGCTTGACGCTGCTG” was 6.59 z-score. The value for “CCGATTAACATCAAGGGAAATTCTGATGTTAATCGGGTCTTGATTCGCTTGACGCTGCTG” was 6.88 z-score; that for “CCGATTAACATCAAATTCCCACATGATGTTAATCGGGTCTTGATTCGCTTGACGCTGCTG” was 2.66 z-score. For “CCGATTAACATCAATGGGATTTCTGATGTTAATCGGGTCTTGATTCGCTTGACGCTGCTG”, the binding signal came to 2.47 z-score. The value for “CCGATTAACATCAAGGGGGTATCTGATGTTAATCGGGTCTTGATTCGCTTGACGCTGCTG” was 4.34 z-score. The value for “CCGATTAACATCAAAATTCCCTATGATGTTAATCGGGTCTTGATTCGCTTGACGCTGCTG” was 6.99 z-score; that for “CCGATTAACATCAGAAGTGGGAATGATGTTAATCGGGTCTTGATTCGCTTGACGCTGCTG” was 2.35 z-score; that for “CCGATTAACATCAGGGGGAACCATGATGTTAATCGGGTCTTGATTCGCTTGACGCTGCTG” was 4.5 z-score. The figure for “CCGATTAACATCAAGGTTTCCCCTGATGTTAATCGGGTCTTGATTCGCTTGACGCTGCTG” is 6.28 z-score; for “CCGATTAACATCAGGGAATAACCTGATGTTAATCGGGTCTTGATTCGCTTGACGCTGCTG” it is 7.2 z-score; for “CCGATTAACATCAGTATTTCCCATGATGTTAATCGGGTCTTGATTCGCTTGACGCTGCTG” it is 3.73 z-score.

Consider “CCGATTAACATCAGGGGATTCGATGATGTTAATCGGGTCTTGATTCGCTTGACGCTGCTG”, for which the binding signal came out at 3.6 z-score. In turn, “CCGATTAACATCATGGGGAAAAATGATGTTAATCGGGTCTTGATTCGCTTGACGCTGCTG” gave a binding signal of 4.9 z-score. Turning to “CCGATTAACATCAACATTCCCCCTGATGTTAATCGGGTCTTGATTCGCTTGACGCTGCTG”, the binding signal came to 6.29 z-score. As to “CCGATTAACATCAACAATTTCCCTGATGTTAATCGGGTCTTGATTCGCTTGACGCTGCTG”, the binding signal came out at 4.15 z-score.

On to “CCGATTAACATCAAAAAACCCCTTGATGTTAATCGGGTCTTGATTCGCTTGACGCTGCTG”, for which the binding signal was found to be 8 z-score. “CCGATTAACATCACGGGGATTTCTGATGTTAATCGGGTCTTGATTCGCTTGACGCTGCTG” returned a binding signal of 7.52 z-score. Consider “CCGATTAACATCACTTTTTCCCCTGATGTTAATCGGGTCTTGATTCGCTTGACGCTGCTG”, for which the binding signal is 4.94 z-score. The value for “CCGATTAACATCAGCGGGAATCCTGATGTTAATCGGGTCTTGATTCGCTTGACGCTGCTG” was 3.03 z-score; that for “CCGATTAACATCAGATTTTCCCATGATGTTAATCGGGTCTTGATTCGCTTGACGCTGCTG” was 4.25 z-score; that for “CCGATTAACATCACCCTGGGAAATGATGTTAATCGGGTCTTGATTCGCTTGACGCTGCTG” was 1.74 z-score.

For “CCGATTAACATCAGGGGGACTAATGATGTTAATCGGGTCTTGATTCGCTTGACGCTGCTG”, the binding signal turned out to be 4.27 z-score.

On to “CCGATTAACATCAAGGGGATCCCTGATGTTAATCGGGTCTTGATTCGCTTGACGCTGCTG”, for which the binding signal was found to be 6.69 z-score. Turning to “CCGATTAACATCACGGGATTCCCTGATGTTAATCGGGTCTTGATTCGCTTGACGCTGCTG”, the binding signal is 7.3 z-score. Take “CCGATTAACATCAGGGGGTTCTATGATGTTAATCGGGTCTTGATTCGCTTGACGCTGCTG”: the binding signal amounted to 5.33 z-score.

With “CCGATTAACATCAAAAATCCCCTTGATGTTAATCGGGTCTTGATTCGCTTGACGCTGCTG”, the binding signal was found to be 8.57 z-score. With “CCGATTAACATCAAAAATACCCTTGATGTTAATCGGGTCTTGATTCGCTTGACGCTGCTG”, the binding signal stood at 7.5 z-score. Regarding “CCGATTAACATCAAAGCTTCCCCTGATGTTAATCGGGTCTTGATTCGCTTGACGCTGCTG”, the binding signal was 4.64 z-score. In the case of “CCGATTAACATCAACTTCCCCCCTGATGTTAATCGGGTCTTGATTCGCTTGACGCTGCTG”, the binding signal came to 6.32 z-score. The value for “CCGATTAACATCAGAAAATACCCTGATGTTAATCGGGTCTTGATTCGCTTGACGCTGCTG” was 7.37 z-score. In turn, “CCGATTAACATCAAAAAGACCCCTGATGTTAATCGGGTCTTGATTCGCTTGACGCTGCTG” showed a binding signal of 5.55 z-score. For the sequence “CCGATTAACATCAGGGAATCCCATGATGTTAATCGGGTCTTGATTCGCTTGACGCTGCTG”, the binding signal came out at 6.45 z-score. With “CCGATTAACATCAAGGGGTTTTCTGATGTTAATCGGGTCTTGATTCGCTTGACGCTGCTG”, the binding signal was found to be 6.95 z-score. The value for “CCGATTAACATCAAAGTCCCGGGTGATGTTAATCGGGTCTTGATTCGCTTGACGCTGCTG” was 3.49 z-score; that for “CCGATTAACATCAGGGACTTTTATGATGTTAATCGGGTCTTGATTCGCTTGACGCTGCTG” was 7.89 z-score; that for “CCGATTAACATCAGGCAACCCCCTGATGTTAATCGGGTCTTGATTCGCTTGACGCTGCTG” was 6.21 z-score. Consider “CCGATTAACATCAGGGGGGTAACTGATGTTAATCGGGTCTTGATTCGCTTGACGCTGCTG”, for which the binding signal worked out at 4.37 z-score. In turn, “CCGATTAACATCAGGGGGGACTATGATGTTAATCGGGTCTTGATTCGCTTGACGCTGCTG” registered a binding signal of 4.64 z-score. The value for “CCGATTAACATCAGGGAAAATAATGATGTTAATCGGGTCTTGATTCGCTTGACGCTGCTG” was 4.47 z-score.
